Compound activity (PubChem BioAssay)
Not all results are given here.
aSyn UTR act – Activators working through SNCA 5'UTR binding (MLPCN). AID 1814. actives 7.1% (n = 300,000). alpha-synuclein 5'UTR reporter, activators screen. activity score, % (tested at 7.5 µM), hits read low; in the data active = activity score below about -60%
Numbers stand for hits; – = inactive.

SMILES	aSyn UTR act
COc1ccc(/C=N/c2c(-c3ccco3)nc3ccccn23)cc1OC	-64
Fc1ccc(NC(=S)NN=C2CCCCCC2)cc1	-75
COc1cccc(-c2csc(NC(C)=O)n2)c1	-181
CCCC(=O)c1ccc(N2CCCC2)c(F)c1	-139
CC1(C)CC(=O)C=C(NNC(=O)c2ccccc2O)C1	-93
CC(=O)Nc1cccc(-c2cn3ccc(C)cc3n2)c1	-107
CCOc1cc(CNc2ccc3c(c2)OCCO3)cc(Br)c1OCC(N)=O	-66
C=C1[C@@H](C)C2[C@H](Cc3ccccc3)NC(=O)[C@]23OC(=O)CC[C@H](O)CCC[C@H](C)C/C=C/[C@H]3[C@@H]1O (some centres not stated)	–
Nc1c(C(=O)Nc2ccc(F)cc2)sc(=S)n1-c1ccccc1F	-84.1
O=C(Nc1ccc(Br)cc1)c1ccccc1Br	-199.6
O=C(NCc1ccco1)c1nc2ccccc2s1	-107
CN(C)c1ccc(NC(=O)CSc2nc(N)c(C(=O)Nc3ccc(N(C)C)cc3)s2)cc1	-151
COc1ccc2c(=O)c3ccccc3oc2c1	-146.8
CCC(C)(C)C1CCc2[nH]nc(C(=O)N/N=C(\C)c3ccco3)c2C1 (configuration not stated)	-135.9
O=C(Nc1nc2c(s1)CN(Cc1ccccc1)CC2)C1CCC1	-108
COc1cccc(-c2nnc(NC(=O)c3ccco3)s2)c1	-97
Cn1ncc2c(Nc3ccc4ccccc4c3)ncnc21	-164
O=C(N/N=C/c1cc(Br)c(Br)o1)c1ccc2c(c1)OCCO2	-135.3
COc1ccc(C(=O)Nc2cc(OC)cc(OC)c2)cc1	-61.7
CSc1nn(-c2ccc(C(=O)OCC(=O)NC(=O)NC(C)C)cc2)c(=S)s1	-69
COc1cccc(N2CCN(C(=O)c3ccc(CS(=O)c4ccccc4C)o3)CC2)c1 (configuration not stated)	–
Cn1c(/C=C/c2cccc(Br)c2)nc2ccccc2c1=O	-178.2
COc1ccc(C(=O)NCCS(=O)(=O)NCCc2ccccc2)cc1	-72.2
O=c1c2cccc(Cl)c2nc2n1Cc1ccccc1-2	-154
COc1cc2c(cc1OC)-c1cc(Nc3ccc(N(C)C)cc3)nc(=O)n1CC2	–
SMILES	aSyn UTR act
Cc1ccc2nc(/C=C/c3cccc(F)c3)ccc2c1	-172
Nc1nnnn1/N=C/C(Br)=C/c1ccccc1	-251
COc1ccc2nc(/N=C/c3c(C)[nH]n(-c4ccc(C)cc4)c3=O)sc2c1	-73
COc1cccc(Nc2ncnc3c2cnn3-c2cccc(C)c2)c1	-137.1
CCCC(=O)N(C)c1nnc(-c2ccc(OC)cc2)s1	-129
CNc1ccccc1C(=O)OCC(=O)c1ccc(F)cc1	-70
COc1ccc(C(=O)Nc2cc(C)on2)c(OC)c1	-141
CC(=O)c1sc(NC(=O)c2ccc3c(c2)OCO3)nc1C	-136
CC(=C/c1ccccc1)/C=N/NC(=O)c1cccs1	-90.2
COc1ccc(N=Nc2[nH]c3ccc(C)cc3c2O)cc1	-124.9
O=C1CCNc2cc3ccccc3cc21	–
COc1cc(/C=N/NC(=O)c2ccoc2C)cc(OC)c1O	-90.0
O=C(Cc1cccs1)Nc1nc(-c2ccccc2)cs1	-81
Cc1ccccc1OCC(=O)Nc1ccc2c(c1)OCO2	-140
Cn1c(=O)c(C(=O)NC2CCCCCCC2)c(O)c2ccccc21	-166
Cc1ccc(-c2nc(N/N=C/c3ccncc3)c3ccccc3n2)cc1	-120.1
Cc1cc(SCC(=O)N/N=C/c2ccc(O)c(O)c2O)c(C)cc1Br	–
COC(=O)c1c(-c2ccccc2)csc1NC(=O)c1ccco1	-168
COC(=O)c1ccc(NC(=S)Nc2ccccn2)cc1	-171.3
O=C(Nc1nc(=O)c2ccccc2s1)c1ccc(F)cc1	-264
O=C(Nc1nc(-c2cc(F)ccc2F)cs1)c1ccccn1	-115.1
CC(=O)N(C)c1ccc(N=Nc2c(C)[nH]n(C(N)=S)c2=O)cc1	-112
O=C1C=C(c2cc3ccccc3s2)CCC1	-86
CC(=O)Nc1cccc(-n2nnc(SCC(=O)c3ccccc3)n2)c1	-121.3
O=C(COc1ccccc1)NCCSc1ccccc1	-99
SMILES	aSyn UTR act
O=C(Nc1ccn(-c2ccccc2)n1)c1ccccc1Br	-161.5
COc1ccc(-c2ccc(C3C(C#N)=C(N)Oc4n[nH]c(C)c43)o2)cc1 (configuration not stated)	-65.2
COc1n[nH]c(C(=O)Nc2nc3ccccc3s2)c1[N+](=O)[O-]	-79
CN(C(=O)COC(=O)c1ccc(Cl)cc1N)C1CCCCC1	-82
COCCCNC(=S)N/N=C/c1ccc(N(C)C)cc1	-112
COc1nc(-c2ccccc2)nnc1-c1ccccc1	-123.6
COc1ccc(CNc2ccc([N+](=O)[O-])cn2)cc1	-137.2
COc1cccc(/C=N/n2c(N)nc3ccccc32)c1OC	-154
CCN(CC)c1ccc(Nc2cc3n(c(=O)n2)CCc2cc(OC)c(OC)cc2-3)cc1	–
O=C(COc1ccc2c(c1)OCO2)Nc1ccc(Cl)cn1	-142
Cc1ccc(C(=O)Nc2ccc3ncccc3c2)cc1	–
Oc1ccc(Cl)cc1CNc1ccc(Br)cn1	-141.8
COc1ccc(/C=N/n2c(N)nc(-c3ccccc3)c2-c2ccccc2)cc1	-63
COc1ccc2c(c1OC)C(=O)OC2Nc1nc(-c2cc3cc(Br)ccc3oc2=O)cs1 (configuration not stated)	-220.9
COc1cc(/C=C2/C(=O)N(C)C(=S)N2C)ccc1OCc1cccc(F)c1	-156
COc1ccc(CNC(=O)NC2CCCCC2)cc1	-80
COc1cc(CNC(=O)C2CC2)ccc1OCc1ccccc1	-96.8
Cc1csc2ncc(C(=O)Nc3ccccc3F)c(=O)n12	-205
COc1ccc(C(=O)Cc2ccc(F)cc2)c(OC)c1	-117
Cc1ccc(C(=O)O/N=C(\N)c2ccc(Br)cc2)cc1	-215.0
c1ccc(-n2cnc3cc(NCc4cccs4)ccc32)cc1	-166.7
COc1cccc(/C=N/n2c(=O)[nH]c3ccccc32)c1OC	-164
Cc1cc(C)n2nc(-c3ccc(Cl)cc3)cc2n1	-129
Cn1nc(OC(=O)Nc2ccccc2)cc1C(F)(F)F	-123
CC(=O)Oc1ccc(C)cc1-n1nc2ccccc2n1	-211.9
SMILES	aSyn UTR act
COc1cc(NC(=O)C(C)C)ccc1NC(=O)c1cc2ccccc2o1	-166.3
Oc1ccc(CN2CCC(Cc3ccccc3)CC2)c2cccnc12	–
CN(C)/C=N/c1nc2ccc3c(c2s1)CCCC3	-138
COc1ccc(C(=O)O/N=C(\N)c2ccc(OC)c(OC)c2)c(OC)c1	-96
Fc1cccc(CSc2nnc3c(n2)[nH]c2ccccc23)c1	-141.6
O=C(Nc1ccc(F)c(F)c1)c1ccc2c(c1)OCO2	-156
CCCCOc1ccc(C(=O)Nc2ccncc2)cc1	-123
CC(C)/C(=N/Nc1ccccc1[N+](=O)[O-])c1ccccc1	-86
Cc1[nH]c2ccccc2c1C(=O)/C=C\c1ccccc1Cl	-314
Cc1ccc2[nH]c3c(=O)n(N)c(C)nc3c2c1	-70
Cc1ccc(C)c(NC(=S)NC(NC(=O)Cc2cccc3ccccc23)C(Cl)(Cl)Cl)c1 (configuration not stated)	–
CCn1cc(Cl)c(C(=O)Nc2ccc(OC)c(OC)c2)n1	-65.8
COc1ccc(/C(N)=N/OC(=O)CCc2ccccc2)cc1	-100
COCc1cc(C)nc(SCC(=O)Nc2ccc3c(c2)OCCO3)c1C#N	-86
CNC(=S)N/N=C/c1ccc(N(C)C)cc1	-89
O=C(O)c1ccc(-c2nc(-c3ccc(Cl)cc3)cs2)cc1	-173
